The values below come from PubChem BioAssay.

Assay [1] in a line: yeast TOR pathway RPL19A-GFP modulators, primary screen, cell-based, S. cerevisiae, multiplex flow cytometry (AID 1862; in the data active means percent of DMSO control GFP below about 86%;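 further: lower values mimic rapamycin by blocking the RPL19A rise seen in DMSO cells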). To be noted: S. cerevisiae RPL19A-GFP strain, flow cytometry fluorescence, 3 h; at 10 µM; stronger effect = lower value. Background: A flow cytometer gives signals particle by particle.
The nature of assay [2]: modulators of MEP2-GFP levels in yeast, primary screen, S. cerevisiae, multiplex flow cytometry (AID 1867;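 active means GFP response, as percent of the DMSO control, above the screen-wide mean plus 3 SD, about 139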;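 further: median GFP channel fluorescence of barcode-gated MEP2-GFP cells measured by flow cytometry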). To be noted: S. cerevisiae MEP2-GFP strain, 3 h, at 10 µM, stronger effect = higher value, 100% means same as DMSO wells.
A short description of assay [3]: modulators of CIT2-GFP expression in yeast, primary screen, S. cerevisiae, GFP fusion, multiplex flow cytometry (AID 1870;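 active means percent response above a set limit, the screen-wide mean plus 3 SD, cut at about 130% in these data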;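 further: barcoded CIT2-GFP strain pooled with four other GFP strains with rapamycin as positive control; median GFP fluorescence per well over plate mean of DMSO wells so 100% = DMSO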). To be noted: 3 h, at 10 µM, stronger effect = higher value.
Assay [4] is described as follows: modulators of LAP4-GFP expression in yeast, primary screen, S. cerevisiae, multiplex flow cytometry (AID 1873). To be noted: 3 h, at 10 µM, stronger effect = higher value.
A short description of assay [5]: modulators of AGP1-GFP expression in yeast TOR pathway, primary screen, cell-based, multiplex flow cytometry, S. cerevisiae (AID 1887;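 active means GFP signal above the screen-wide mean plus 3 SD, that is over about 124.5% of the solvent control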;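 further: AGP1-GFP fusion strain of S. cerevisiae within a five-strain barcoded multiplex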). To be noted: 3 h, at 10 µM, stronger effect = higher value.
A short description of assay [6]: inhibitors of CD8+ T cell-vesicle binding, pilot screen, LFA-1/ICAM-1 modulator project, MLPCN validation set, flow cytometry (AID 2523;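 active means response below a set limit, under 55% cells CD8-positive and vesicle-bound, and CD8 cells' 90th-percentile brightness under 279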;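 on vesicle binding response: mean PE anti-B7-1 fluorescence of CD8+ cells relative to row control; 100% = QL9-loaded vesicles with DMSO vehicle in the same plate row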). To be noted: 2C mouse CD8+ T cells, at 7 µM, stronger effect = lower value; double positive events: measured here: CD8+/vesicle+ event percentage.
Assay [7] deals with Integrin beta-1 (Homo sapiens) + Integrin alpha-4 (Homo sapiens) (UniProt P13612+P05556). The assay is described as follows: inhibition of HUTS-21 binding to VLA-4, pilot screen, VLA-4 allosteric modulator project, U937 cells, HUTS-21 mAb, flow cytometry, validation set (AID 2674;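 active means inhibition above 50%, about 3 SD of the validation set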;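 further: antibody binding induced by the VLA-4 ligand LDV present at three times its Kd; 0% = LDV ligand with antibody and no compound and 100% = antibody without LDV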). To be noted: HUTS-21 LIBS mAb binding, at 6.7 µM, stronger effect = higher value, binding induced by LDV ligand.
Sequence of Integrin beta-1 (Homo sapiens) + Integrin alpha-4 (Homo sapiens) (P05556 whole entry, looked up): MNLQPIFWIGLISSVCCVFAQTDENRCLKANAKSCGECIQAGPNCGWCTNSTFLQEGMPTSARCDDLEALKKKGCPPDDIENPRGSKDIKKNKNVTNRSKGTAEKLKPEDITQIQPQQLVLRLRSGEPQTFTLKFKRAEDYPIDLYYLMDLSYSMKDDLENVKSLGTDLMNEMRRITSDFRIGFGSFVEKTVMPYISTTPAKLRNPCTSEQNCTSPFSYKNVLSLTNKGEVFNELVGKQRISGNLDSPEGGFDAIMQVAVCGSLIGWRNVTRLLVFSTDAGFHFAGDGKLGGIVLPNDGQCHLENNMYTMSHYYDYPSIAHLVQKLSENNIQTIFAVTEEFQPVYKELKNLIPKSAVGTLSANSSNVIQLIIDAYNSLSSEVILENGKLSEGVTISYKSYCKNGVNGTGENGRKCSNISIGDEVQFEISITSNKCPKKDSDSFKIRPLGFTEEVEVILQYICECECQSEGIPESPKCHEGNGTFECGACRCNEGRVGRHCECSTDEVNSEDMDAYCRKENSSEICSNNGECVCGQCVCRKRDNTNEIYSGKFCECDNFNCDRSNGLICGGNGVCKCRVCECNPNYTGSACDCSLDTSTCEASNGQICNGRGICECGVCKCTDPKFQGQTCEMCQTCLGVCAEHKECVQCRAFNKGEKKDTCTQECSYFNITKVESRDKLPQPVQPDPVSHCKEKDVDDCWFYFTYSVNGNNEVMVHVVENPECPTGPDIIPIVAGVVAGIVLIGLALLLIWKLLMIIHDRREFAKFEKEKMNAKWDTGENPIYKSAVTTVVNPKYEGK
Sequence of Integrin beta-1 (Homo sapiens) + Integrin alpha-4 (Homo sapiens) (P13612 whole entry, looked up): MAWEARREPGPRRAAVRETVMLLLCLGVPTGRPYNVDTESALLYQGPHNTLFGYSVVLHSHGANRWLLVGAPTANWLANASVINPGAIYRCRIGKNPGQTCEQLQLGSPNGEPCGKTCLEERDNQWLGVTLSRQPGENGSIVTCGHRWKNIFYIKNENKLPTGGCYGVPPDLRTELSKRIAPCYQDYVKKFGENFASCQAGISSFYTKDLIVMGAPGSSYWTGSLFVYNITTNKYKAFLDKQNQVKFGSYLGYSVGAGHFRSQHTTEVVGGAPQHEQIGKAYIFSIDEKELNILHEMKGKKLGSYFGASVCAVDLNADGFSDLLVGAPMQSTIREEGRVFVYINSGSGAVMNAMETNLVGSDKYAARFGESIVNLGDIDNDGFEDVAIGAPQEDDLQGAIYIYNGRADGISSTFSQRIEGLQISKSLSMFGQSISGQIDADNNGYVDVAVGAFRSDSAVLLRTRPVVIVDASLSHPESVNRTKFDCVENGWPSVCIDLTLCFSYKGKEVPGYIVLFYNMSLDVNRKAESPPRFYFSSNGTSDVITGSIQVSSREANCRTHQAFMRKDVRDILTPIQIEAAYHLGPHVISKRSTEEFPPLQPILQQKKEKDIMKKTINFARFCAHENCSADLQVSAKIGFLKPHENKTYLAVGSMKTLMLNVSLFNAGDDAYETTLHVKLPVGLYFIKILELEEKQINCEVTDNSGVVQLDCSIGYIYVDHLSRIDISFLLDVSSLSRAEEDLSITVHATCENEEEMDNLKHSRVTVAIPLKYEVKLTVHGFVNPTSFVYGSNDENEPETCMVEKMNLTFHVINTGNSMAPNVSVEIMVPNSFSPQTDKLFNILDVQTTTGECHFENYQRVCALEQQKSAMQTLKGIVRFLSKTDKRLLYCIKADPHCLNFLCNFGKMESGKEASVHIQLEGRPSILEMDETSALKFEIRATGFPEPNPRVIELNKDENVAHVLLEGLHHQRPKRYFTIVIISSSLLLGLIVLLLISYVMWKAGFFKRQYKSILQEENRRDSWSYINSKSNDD

A short description of assay [8]: superoxide lowering in aged yeast cells, pilot screen, validation compound set (AID 2706;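 active means superoxide response below 65% of plate, a cut near 3 SD across the whole screen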;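 further: yeast exposed to compound for one week at 30 degrees C before staining; 100% = mean of all compound wells on the same plate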). To be noted: S. cerevisiae aging, superoxide DHE fluorescence; at 10 µM; stronger effect = lower value.
Assay [9] deals with Beta-adrenergic receptor kinase 1 (Homo sapiens) (UniProt P25098). The assay is described as follows: GRK2 binders displacing RNA aptamer, biochemical, validation, human GRK2, bead flow cytometry (AID 488806;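 active means aptamer binding inhibition above 30%, about 3 SD of noise from non-fluorescent compounds; inactive means inhibition at or below 30%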). To be noted: bead-bound GRK2, FAM-aptamer displacement, at 10 µM, stronger effect = higher value.
Sequence of Beta-adrenergic receptor kinase 1 (Homo sapiens) (P25098 whole entry, looked up): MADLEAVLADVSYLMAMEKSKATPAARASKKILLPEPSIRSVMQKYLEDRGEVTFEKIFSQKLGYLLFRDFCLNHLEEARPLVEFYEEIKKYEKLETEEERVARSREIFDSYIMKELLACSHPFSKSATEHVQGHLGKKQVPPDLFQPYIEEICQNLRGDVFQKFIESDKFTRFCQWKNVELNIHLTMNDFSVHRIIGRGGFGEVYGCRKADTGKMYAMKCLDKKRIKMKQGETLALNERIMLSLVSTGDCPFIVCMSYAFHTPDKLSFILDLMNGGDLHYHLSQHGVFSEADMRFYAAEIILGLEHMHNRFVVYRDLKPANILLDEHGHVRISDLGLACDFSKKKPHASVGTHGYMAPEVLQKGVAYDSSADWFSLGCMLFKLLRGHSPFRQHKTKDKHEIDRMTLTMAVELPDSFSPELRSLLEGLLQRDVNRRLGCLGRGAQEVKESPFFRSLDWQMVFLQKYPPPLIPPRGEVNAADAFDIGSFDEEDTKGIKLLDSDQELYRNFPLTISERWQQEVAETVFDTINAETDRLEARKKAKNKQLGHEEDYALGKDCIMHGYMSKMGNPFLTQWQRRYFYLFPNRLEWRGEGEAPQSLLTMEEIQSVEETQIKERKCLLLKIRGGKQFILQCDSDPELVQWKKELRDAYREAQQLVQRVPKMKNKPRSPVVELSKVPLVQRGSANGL
Assay [10] has as its target Beta-2 adrenergic receptor (Homo sapiens) (UniProt P07550). The assay is described as follows: beta2AR agonists driving receptor internalization, pilot screen, cell-based, FAP fluorogen, flow cytometry, validation set (AID 504459;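 active means percent response above 42, roughly 3 SD of non-fluorescent test compounds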;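 further: agonist-driven loss of surface beta2AR via internalization measured by FAP dye flow cytometry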). To be noted: Am2.2-beta2AR cells, FAP surface receptor flow cytometry; at 10 µM; stronger effect = higher value.
Assay [11] concerns the target AP-2 complex subunit beta (Homo sapiens) (UniProt P63010). The assay is described as follows: inhibitors of arrestin peptide binding to AP2, pilot screen, biochemical, validation set, GST-AP2 beads, flow cytometry (AID 504541;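 active means inhibition above 54%, about 3 SD of non-fluorescent compounds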;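 further: AP2 carries R879A mutation and is captured from E. coli lysate; bead-bound FITC arrestin peptide fluorescence measuring arrestin peptide binding to AP2; 0% = DMSO wells and 100% = excess unlabeled arrestin peptide control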). To be noted: FITC arrestin peptide, at 10 µM, stronger effect = higher value, AP2 beta2 appendage fragment, R879A mutant.
A short description of assay [12]: yeast V-ATPase proton transport modulators, S. cerevisiae, pHLuorin, HTS validation (AID 504600; in the data active means response above about 15%;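 further: plate controls were DMSO for no effect and reference compound for full effect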). To be noted: S. cerevisiae pHLuorin cytosolic pH, at 10 µM, stronger effect = higher value.
Assay [13] has as its system anti-desmoglein-3 scFv antibody binding to human DSG3. The assay is described as follows: inhibitors of anti-DSG3 scFv binding to DSG3, pilot screen, biochemical, validation compound set, bead-based, flow cytometry (AID 588368;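 active means binding below the plate cutoff, the plate median minus 3 SD, with a reading above zero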;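 further: signal is the median channel fluorescence of bead-bound GFP antibody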). To be noted: Protein G beads, DSG3-Fc, scFv-GFP binding, at 10 µM, stronger effect = lower value.
The nature of assay [14]: inhibitors of fungal efflux pumps CDR1, CDR2, MDR1, pilot screen, validation compound set, multiplex, phenotypic (AID 588506;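 active means efflux inhibition above 0.42, the validation set average plus 4 SD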;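 further: Nile Red retained in cells so higher fluorescence means more efflux inhibition; 0 = negative control wells and 1 = enniatin B 25 µM full block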). To be noted: S. cerevisiae pump-expressing triplex, Nile Red efflux flow cytometry; at 10 µM; stronger effect = higher value; the pumps come from Candida albicans.
Assay [15] deals with ATP-binding cassette sub-family B member 6 (Homo sapiens) (UniProt Q9NP58). Briefly: ABCB6 transporter inhibitors, pilot screen, K562-ABCB6 cells, flow cytometry, validation set (AID 588550;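 active means inhibition above the screen-wide mean plus 3 SD, about 51%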;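 further: 0% = DMSO wells and 100% = benzethonium chloride 70 µM positive control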). To be noted: K562-ABCB6 porphyrin accumulation, 1 h, at 10 µM, stronger effect = higher value.
Sequence of ATP-binding cassette sub-family B member 6 (Homo sapiens) (Q9NP58 whole entry, looked up): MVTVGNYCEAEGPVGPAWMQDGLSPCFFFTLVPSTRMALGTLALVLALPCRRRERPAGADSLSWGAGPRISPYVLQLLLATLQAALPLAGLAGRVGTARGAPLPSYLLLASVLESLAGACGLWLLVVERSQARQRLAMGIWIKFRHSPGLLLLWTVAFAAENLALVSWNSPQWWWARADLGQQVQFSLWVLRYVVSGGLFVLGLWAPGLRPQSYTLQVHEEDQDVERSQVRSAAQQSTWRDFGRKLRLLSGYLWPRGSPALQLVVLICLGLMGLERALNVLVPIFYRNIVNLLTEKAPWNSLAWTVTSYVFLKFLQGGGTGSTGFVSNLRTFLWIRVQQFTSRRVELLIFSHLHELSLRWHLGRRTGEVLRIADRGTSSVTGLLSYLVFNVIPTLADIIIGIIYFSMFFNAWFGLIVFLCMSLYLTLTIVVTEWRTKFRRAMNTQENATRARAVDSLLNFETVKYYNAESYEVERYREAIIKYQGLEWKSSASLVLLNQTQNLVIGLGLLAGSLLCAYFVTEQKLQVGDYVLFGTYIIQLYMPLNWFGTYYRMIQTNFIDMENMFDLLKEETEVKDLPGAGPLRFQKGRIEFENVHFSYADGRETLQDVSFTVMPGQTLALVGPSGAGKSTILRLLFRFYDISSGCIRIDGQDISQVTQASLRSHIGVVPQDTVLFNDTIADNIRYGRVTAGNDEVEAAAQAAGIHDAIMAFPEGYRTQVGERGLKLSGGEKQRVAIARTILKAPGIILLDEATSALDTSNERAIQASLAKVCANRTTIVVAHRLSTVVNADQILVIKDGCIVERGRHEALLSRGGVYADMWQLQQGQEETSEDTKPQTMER
The nature of assay [16]: promoters of myeloid differentiation in arrested cells, primary screen, cell-based, GFP/MAC1 double positive, flow cytometry, validation set (AID 588685;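 active means differentiation response of at least 50%, scaled between solvent and reference control, from cells with both markers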;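 further: compound exposure lasts four days before antibody staining and flow analysis; 0% = DMSO wells and 100% = 5 µM fulvestrant positive control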). To be noted: ER-HoxA9 marrow cells, stronger effect = higher value, normalized: vehicle 0, fulvestrant 100.

“And” between values parts separate entries of the source, which are not always exact repeats. Identical values can stand only once. Records with an inconclusive call do not appear. The source made the active and inactive calls.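 How the source made its calls, unless noted: active means GFP signal, as percent of the solvent control, above the screen mean plus 3 SD, about 149; inconclusive means no reading because the compound's own fluorescence upset strain identification; inactive means the rest.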

Sequence of Beta-2 adrenergic receptor (Homo sapiens) (P07550 whole entry, looked up): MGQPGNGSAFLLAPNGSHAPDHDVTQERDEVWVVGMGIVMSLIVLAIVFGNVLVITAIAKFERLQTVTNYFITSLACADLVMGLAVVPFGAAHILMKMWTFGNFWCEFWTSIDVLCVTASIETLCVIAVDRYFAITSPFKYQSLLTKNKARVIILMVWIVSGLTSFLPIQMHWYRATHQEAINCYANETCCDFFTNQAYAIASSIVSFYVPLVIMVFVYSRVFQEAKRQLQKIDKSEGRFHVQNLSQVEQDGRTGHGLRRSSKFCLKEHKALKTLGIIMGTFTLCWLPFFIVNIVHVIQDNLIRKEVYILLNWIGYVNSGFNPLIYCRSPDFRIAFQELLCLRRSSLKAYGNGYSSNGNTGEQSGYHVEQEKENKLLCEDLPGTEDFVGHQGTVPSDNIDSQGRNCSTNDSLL
Sequence of AP-2 complex subunit beta (Homo sapiens) (P63010 whole entry, looked up, the tested form may be a part, one chain of several): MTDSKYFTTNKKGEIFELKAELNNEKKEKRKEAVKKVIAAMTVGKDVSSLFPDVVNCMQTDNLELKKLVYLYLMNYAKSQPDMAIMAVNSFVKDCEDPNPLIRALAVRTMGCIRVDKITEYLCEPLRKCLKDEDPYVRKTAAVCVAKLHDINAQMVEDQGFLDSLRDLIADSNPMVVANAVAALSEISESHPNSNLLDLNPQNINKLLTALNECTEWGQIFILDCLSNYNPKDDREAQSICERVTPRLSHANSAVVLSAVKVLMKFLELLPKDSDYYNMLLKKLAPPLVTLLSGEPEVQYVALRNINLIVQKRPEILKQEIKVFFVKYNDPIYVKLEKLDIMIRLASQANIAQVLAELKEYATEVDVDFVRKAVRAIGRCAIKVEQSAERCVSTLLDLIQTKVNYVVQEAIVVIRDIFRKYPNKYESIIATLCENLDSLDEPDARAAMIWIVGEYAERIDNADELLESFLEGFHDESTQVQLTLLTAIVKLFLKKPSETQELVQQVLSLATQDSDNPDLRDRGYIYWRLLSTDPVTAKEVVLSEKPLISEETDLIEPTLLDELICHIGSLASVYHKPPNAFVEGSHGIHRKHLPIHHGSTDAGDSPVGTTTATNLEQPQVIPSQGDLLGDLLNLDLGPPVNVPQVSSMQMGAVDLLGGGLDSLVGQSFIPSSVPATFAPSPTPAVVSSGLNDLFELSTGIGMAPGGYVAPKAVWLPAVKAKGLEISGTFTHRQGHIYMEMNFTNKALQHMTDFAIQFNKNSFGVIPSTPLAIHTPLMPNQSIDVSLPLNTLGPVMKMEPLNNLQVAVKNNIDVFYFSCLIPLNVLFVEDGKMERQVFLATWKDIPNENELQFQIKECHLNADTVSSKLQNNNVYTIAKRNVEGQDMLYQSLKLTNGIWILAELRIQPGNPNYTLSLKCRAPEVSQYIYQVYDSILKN

For orientation: inhibition means the drop in the measured response relative to a control, in per cent. `N#Cc1cc2c([nH]c1=O)CCCC2`: in [1], the percent of DMSO control GFP was 103% (inactive). For the same molecule, the figures for the GFP response vs DMSO in assay [2] and in [4] were 98.3% (inactive) and 90.7% (inactive), respectively. Also, in [3], the percent response of DMSO control is 108% (inactive). The GFP response, % of DMSO in [5] is 108% (inactive). For the same molecule, in assay [6], the double positive events is 63.2%. Further, the vesicle binding response in [6] was 184% (inactive). Also, the inhibition is 16.1% (inactive) in assay [7], -13.1% (inactive) in assay [11] and -2% (inactive) in [15]. In [8], the superoxide response (% of plate) was 89.5% (inactive). Also, the aptamer binding inhibition in assay [9] was 0% (inactive). Also, the values for the response in [10] and in assay [12] were -10.3% (inactive) and 12.5% (inactive), respectively. For the same molecule, the binding (% of control) in [13] is 97.7% (inactive). Besides, the efflux inhibition (fraction of control) in assay [14] was -0.04 (inactive). Also, the differentiation response in assay [16] was -5.62% (inactive).

For the molecule `Nc1ccc(C(=O)O)c(O)c1`, the percent of DMSO control GFP in assay [1] was 102% (inactive). For the same molecule, the GFP response vs DMSO in assay [2] was 106% (inactive) and 107% (inactive); in assay [4], 100% (inactive) and 111% (inactive). Moreover, the percent response of DMSO control in assay [3] is 99.7% (inactive) and 96.7% (inactive). In assay [5], the GFP response, % of DMSO is 104% (inactive) and 106% (inactive). Also, the double positive events in [6] is 61.7% and 60.8%. Also, the vesicle binding response in assay [6] was 199% (inactive) and 232% (inactive). Also, the inhibition in [7] was -2.43% (inactive) and 6.4% (inactive); in assay [11], -7.61% (inactive) and 3.32% (inactive); in [15] it was 3% (inactive) and 8% (inactive). The superoxide response (% of plate) in assay [8] was 95.4% (inactive) and 103% (inactive). Besides, the aptamer binding inhibition in assay [9] was 5% (inactive) and 4% (inactive). For the same molecule, the response in assay [10] is -5.54% (inactive) and 8.67% (inactive); in assay [12], -2.48% (inactive) and -0.83% (inactive). For the same molecule, the binding (% of control) in [13] was 103% (inactive) and 100% (inactive). In assay [14], the efflux inhibition (fraction of control) was 0.28 (inactive) and -0.03 (inactive). Besides, in [16], the differentiation response was -7.5% (inactive) and -31.2% (inactive).

For `O=Cc1ccccc1Oc1ccccc1`, the percent of DMSO control GFP in [1] was 93.3% (inactive). Besides, the values for the GFP response vs DMSO in [2] and in assay [4] were 125% (inactive) and 86.4% (inactive), respectively. Moreover, the percent response of DMSO control in assay [3] was 115% (inactive). The GFP response, % of DMSO in assay [5] is 90.3% (inactive). In addition, the double positive events in assay [6] was found to be 57.3%. Also, the vesicle binding response in [6] is 200% (inactive). In addition, the inhibition in assay [7] is -14.9% (inactive); in [11], 32.8% (inactive); in [15] it was -2% (inactive). Further, in assay [8], the superoxide response (% of plate) was 107% (inactive). The aptamer binding inhibition in assay [9] was -5% (inactive). For the same molecule, the response was -1.17% (inactive) in [10] and -3.79% (inactive) in assay [12]. For the same molecule, in [13], the binding (% of control) is 107% (inactive). Besides, the efflux inhibition (fraction of control) in assay [14] was 0.12 (inactive). Besides, the differentiation response in assay [16] is 33.6% (inactive).

In the case of `Cc1oncc1C(=O)Nc1ccc(C(F)(F)F)cc1`, the percent of DMSO control GFP in assay [1] was 95.7% (inactive). For the same molecule, the results for the GFP response vs DMSO in assay [2] and in assay [4] were 98.6% (inactive) and 124% (inactive), respectively. For the same molecule, in assay [3], the percent response of DMSO control was 101% (inactive). In addition, in [5], the GFP response, % of DMSO is 105% (inactive). The double positive events in [6] is 57.4%. Further, the vesicle binding response in [6] was 171% (inactive). Moreover, the figures for the inhibition in assay [7], in assay [11] and in assay [15] were 3.99% (inactive), -2.96% (inactive) and -7% (inactive), respectively. Besides, the superoxide response (% of plate) in [8] was 101% (inactive). Also, in assay [9], the aptamer binding inhibition is 10% (inactive). The response was -21.8% (inactive) in assay [10] and 6.73% (inactive) in assay [12]. For the same molecule, the binding (% of control) in [13] was 96% (inactive). Also, the efflux inhibition (fraction of control) in [14] is -0.04 (inactive). Besides, the differentiation response in [16] is -4.99% (inactive).
